This is a sample that favours compounds with a hit; in the whole collection about 10% have one here.
GPT2 inhibitor: blocks human glutamate pyruvate transaminase 2. Q8TD30. Recombinant GPT2, coupled pyruvate oxidase/HRP Amplex Red fluorescence. Potency, µM (highest dose often 57.7 µM), inactives show at the top dose activity change, negative = inhibition, actives largely listed as inhibitors. 100,000 compounds, 0.25% hits. AID 1671188; note: nearly all actives have a fitted effect of over 60% in size
Target sequence (Q8TD30 whole entry, looked up): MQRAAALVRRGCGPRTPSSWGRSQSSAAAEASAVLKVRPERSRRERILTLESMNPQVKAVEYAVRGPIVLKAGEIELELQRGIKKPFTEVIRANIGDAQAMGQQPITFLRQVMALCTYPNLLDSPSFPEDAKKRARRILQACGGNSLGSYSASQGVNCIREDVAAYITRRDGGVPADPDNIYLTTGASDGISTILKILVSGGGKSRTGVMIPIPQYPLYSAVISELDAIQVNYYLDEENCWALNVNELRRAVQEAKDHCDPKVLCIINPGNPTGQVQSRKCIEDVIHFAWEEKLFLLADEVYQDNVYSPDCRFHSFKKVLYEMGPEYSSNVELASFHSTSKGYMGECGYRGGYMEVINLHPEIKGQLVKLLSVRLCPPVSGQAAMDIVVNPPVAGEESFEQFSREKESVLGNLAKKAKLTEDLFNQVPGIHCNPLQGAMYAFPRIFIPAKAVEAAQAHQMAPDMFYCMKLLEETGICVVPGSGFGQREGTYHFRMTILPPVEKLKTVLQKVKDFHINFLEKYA
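Fluorescence of coupled pyruvate oxidase/HRP/Amplex Red system (50uM Amplex, 30 min, dark) reports pyruvate formed by GPT2. Enzyme reaction: 10ng/uL GPT2, 2mM L-alanine, 250uM a-KG, 30 min room temperature, pH 7.5; 50uM AOA control.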
FLuc inh: Photinus pyralis luciferase inhibition. P08659. purified P. pyralis luciferase, luminescence, biochemical. Potency, µM (top dose mostly 115 µM), actives largely listed as inhibitors. 76,000 compounds, 2.5% hits. AID 1347043; note: nearly all actives have a fitted effect of over 65% in size
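Luminescence read by CCD imager after adding enzyme (10nM final) to wells holding compound, titrated in qHTS. Substrates 10uM each D-luciferin and ATP; buffer 50mM Tris acetate pH 7.5, 10mM Mg acetate, Tween-20, BSA.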
hNpr1 antagonist: human Npr1 receptor antagonism | P16066 | Potency, µM (highest dose often 46.3 µM), for inactives: top-dose activity change, negative = inhibition, actives largely listed as inhibitors | HEK293 hNpr1 GloSensor cGMP, ANP-stimulated luminescence | 76,000 compounds, 1.6% hits | AID 1347048; calls by dose curve; note: nearly all actives have a fitted effect of over 60% in size
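Compound pre-incubated 30 min at room temperature on GloSensor-loaded HEK293 cells stably carrying hNpr1 and the pGS-40F cGMP biosensor. Stimulation uses hNppA at 0.1 nM final; luminescence is taken at baseline and 20 min post-agonist.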
HEK293 tox: cytotoxic compounds in HEK 293 cells. Potency, µM (top dose mostly 115 µM), without a hit: at the highest dose activity change, negative = cytotoxicity, most hits filed as inhibitors. HEK 293 viability, ATP luminescence (CellTiter-Glo), 48-72 h. 94,000 compounds, 6.6% hits; note: nearly all actives have a fitted effect of over 60% in size
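Pintool-delivered compounds were incubated with HEK 293 cells (250 cells/well) at 37 degree Celsius for 48 or 72 hr. ATP-dependent luminescence (CellTiter-Glo) then reported remaining viable cells.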
NIH3T3 tox: kills NIH 3T3 cells; NIH 3T3 viability, CellTiter-Glo ATP luminescence, 48-72 h; 94,000 compounds, 4.3% hits; Potency, µM (top dose mostly 96.7 µM), for the others: at the highest dose activity change, negative = cytotoxicity, most hits filed as inhibitors; note: nearly all actives have a fitted effect of over 55% in size
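NIH 3T3 cells at 400 cells/well received 23 nL of compound by pintool and were incubated 48 or 72 h at 37 °C. Viability was read as ATP-coupled CellTiter-Glo luminescence.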
Starred values were filed as active, the others as inactive; i = inactive; ? = inconclusive; · = no result shown; [ ] = remark or other dose. Unless noted, calls come from the whole dose curve; as a rule, active = well fitted curve in the direction sought with a large enough effect; inconclusive = small, poorly fitted or top-dose-only effect, or another doubt; inactive = no such curve, though single readings can be large; an effect the other way counts as inactive or inconclusive. % is set by controls: 0 for no effect and ±100 for the full control effect; potency is the fitted concentration of half-maximal effect.

SMILES | GPT2 inhibitor | FLuc inh | hNpr1 antagonist | HEK293 tox | NIH3T3 tox
O=C(C1CC1)N1CCC2(CC1)CCN(Cc1cccs1)c1ccccc1O2 | i | i | 2% | 35µM* | ?
Cc1nc(N2CCC(NC(=O)c3ccccn3)CC2)cc(C(F)(F)F)n1 | 5% | i | ? | ? | ?
O=C(NCC1CCCN(C(=O)c2ccsc2)C1)c1ccc(-c2ccccc2)cc1 (centres undefined) | i | ? | ? | 45µM* | ?
COc1ccc(N2CCN(C(=O)c3ccc4c(c3)C(O)CCCCCN4C)CC2)cc1 (centres undefined) | i | i | ? | ? | ?
Cc1nn(-c2ccccc2)c2c1C(C)N(C1CCN(C(=O)c3ccc(Cl)nc3)CC1)C2=O (centres undefined) | · | · | · | ? | 35µM*
Cn1cc(CN2Cc3c(cc(N4CCOCC4)nc3-c3cccnc3)C2=O)cn1 | 3%[88.5 µM] | i | 6%[70.6 µM] | -20%[172 µM] | ?
Cn1ncc2c(C(=O)NCc3cccc(Cl)c3)cc(C(C)(C)C)nc21 | i | · | · | 50µM* | ?
Cc1noc(C)c1[S+](=O)([O-])N1CCN(C(=O)c2cccc(-c3ccccn3)c2)CC1 | 3% | · | · | ? | -28%
Cn1ccnc1CN[C@@H]1CO[C@H](CNC(=O)CC(C)(C)C)[C@H]1O | 1%[88.5 µM] | i | 1%[70.6 µM] | -11%[172 µM] | -9%[174 µM]
CCN1c2cc(C(=O)Nc3ccc(C)c(F)c3)ccc2C(=O)N2CCCCC21 (centres undefined) | i | i | 0% | ? | 28µM*
OC(c1nc(Nc2cccc(Cl)c2)n[nH]1)C1CC1 (centres undefined) | -3%[88.5 µM] | 45µM* | -14%[70.6 µM] | -17%[230 µM] | ?
CCNc1ncc(C(=O)NC(C)c2cnn(-c3ccccc3C)c2C)cn1 (centres undefined) | 4% | i | -24% | -18% | -20%
COc1ccc(CNC(=O)[C@@H]2Cc3cn(Cc4cccnc4)c4cccc(c34)[C@H](CC(C)C)N2)cc1 | -41% | i | -12% | 35µM* | ?
COc1cncc(Nc2ncc(-c3ccccc3OC)c3c2OCC3)c1 | -14%[88.5 µM] | i | -4%[70.6 µM] | ? | 71µM*
Cc1noc(C)c1-c1cc2cc(CO)oc2c(NCc2cccc(F)c2)n1 | -10%[88.5 µM] | i | -16%[70.6 µM] | ? | 25µM*
CS(=O)(=O)c1ccc(-c2cnc([C@@H]3COCCN3Cc3ccc(Cl)cc3)[nH]2)cc1 | 4%[88.5 µM] | i | -15%[70.6 µM] | 79µM* | ?
Cc1nn2c(c1-c1cccnc1N1CCOCC1)N(CC1CC1)CCC2 | -2%[88.5 µM] | i | -5%[70.6 µM] | ? | 40µM*
O=C(c1cnc2c(c1)N([S+](=O)([O-])c1cccnc1)CCC2)N1CCN(Cc2ccccc2)CC1 | -10% | i | 5% | i | ?
c1ccc2c(N3CCN(Cc4cc5n(n4)CCNC5)CC3)nsc2c1 | -20% | i | 4% | 40µM* | ?
Cc1oc2c(c1C(=O)N1CC(C)(C)C(C)(O)C1)C(=O)CCC2 (centres undefined) | 2% | i | 4% | -5% | -5%
CCC1(N2CCN(C(=O)c3cccc(C(F)(F)F)c3)CC2)CCN(S(C)(=O)=O)C1 (centres undefined) | i | i | -1% | ? | -26%
Cc1ccc(C(=O)N2CCC(n3cc(-c4nc(-c5ccccc5)no4)nn3)C2)s1 (centres undefined) | i | i | ? | ? | -13%
COc1ccc(CN2CCOc3nc(-c4cccc(C#N)c4)ncc3C2=O)cc1 | 0%[88.5 µM] | i | -26%[70.6 µM] | 100µM* | ?
O=C1NCCCCCCN(C(=O)c2ccncc2)[C@H]2C[C@H](c3nc(-c4cnccn4)no3)C[C@@H]12 | i | i | -15% | -2% | -19%
CCOC(=O)c1ccc(N2CCN(CCC3c4cccnc4C(=O)N3c3c(C)cccc3C)CC2)cc1 (centres undefined) | 4%[27.3 µM] | · | · | 35µM* | ?
SMILES | GPT2 inhibitor | FLuc inh | hNpr1 antagonist | HEK293 tox | NIH3T3 tox
Cn1c2c(c3ccccc31)CN(C(=O)Nc1ccccc1F)CC2 | -18% | ? | -3% | 45µM* | 35µM*
c1cc(-c2nc(-c3ccc(OC4CNC4)cc3)no2)ccn1 | i | ? | -3% | ? | ?
O=C(c1ccc2c(c1)OCO2)N1CCCC(n2cc(-c3nc(-c4ccccc4)no3)nn2)C1 (centres undefined) | 0% | ? | 11µM* | ? | ?
COc1ccc(NC(=O)N2CC3CN(C)CC(C2)O3)cc1 | i | i | -2% | 3% | -9%
Cc1ccc(NC(=O)N2CCC(CCNC(=O)C3CCCC3)CC2)cc1 | -12% | i | -1% | 1% | -6%
C=CCn1cc2c3c(cccc31)[C@H](CC(C)C)N[C@H](C(=O)NCc1ccc(OC)cc1)C2 | -18%[88.5 µM] | i | -18%[70.6 µM] | -1%[172 µM] | -11%[174 µM]
COCCn1c(=O)n([C@H]2CCCN(C(=O)Cc3cccc(F)c3)C2)c2ncccc21 | i | i | 7% | i | 3%
COCCOc1ccc2c(n1)CCN(C(=O)CCC1CCCC1)C2 | -3% | ? | 11µM* | ? | -25%
CCn1cc(-c2ccc(OC)cc2)cc1C(=O)N1CCCCCC1 | i | i | -7% | ? | -30%
c1ccc2oc([C@H]3CCN(C4CCCCC4)C3)nc2c1 | -26%[88.5 µM] | ? | ? | -19%[230 µM] | -25%[174 µM]
Cc1nc(C2CC(O)C2)cc(N2CCN(c3cnn(C)c(=O)c3)CC2)n1 (centres undefined) | 2% | i | 2% | i | -1%
Cc1cnc(C(=O)N[C@@H]2CCC[C@@H]2C(=O)N2CCN(CC(C)C)CC2)cn1 | -7% | i | 4% | 1% | 4%
CCn1nc(C)c(-c2cc(C(=O)N3CCc4nc5cc(-c6ccccc6)[nH]n5c(=O)c4C3)no2)c1C | i | i | 3% | 3% | i
Cc1ccc(Nc2ccnc(N3CCN(C(=O)C4CC4)CC3)n2)cc1 | -9%[88.5 µM] | · | · | 71µM* | 32µM*
O=C(CCc1c[nH]c2ccccc12)N1CCC(Cc2nc(-c3ccncc3)n[nH]2)CC1 | i | · | · | -29% | ?
Cc1ccc(-c2noc(-c3nnn4c3COC(c3ccc(C)cc3C)C4)n2)cc1 (centres undefined) | 5% | i | 4% | -1% | i
COc1ccc2nc(CO[C@H]3CN(Cc4ccc(OC)nc4)C[C@H]3F)[nH]c2c1 | -8%[88.5 µM] | i | -1%[70.6 µM] | -20%[172 µM] | -17%[138 µM]
Cc1cccc(-c2cccc(CN3CCCC(C(=O)NCCCc4ccccc4)C3)c2)c1 (centres undefined) | -2% | · | · | 45µM* | 40µM*
CC(=O)N[C@H]1CC[C@]2(C)CC[C@@H]([C@H](C)C(=O)NC(C)(C)C)[C@H](O)[C@H]2[C@@H]1C | -7%[88.5 µM] | i | 7%[70.6 µM] | i | 3%[138 µM]
CCn1nccc1C(=O)N1CCCC(n2cc(-c3nc(-c4ccccc4)no3)nn2)C1 (centres undefined) | 2% | ? | 13µM* | ? | -29%
CC(C)(C)c1cc(C(=O)N2CCCC2)nn2cccc12 | -3%[88.5 µM] | · | · | ? | 28µM*
CCOCCC(=O)N1CCCC(c2cc(N3CCOCC3)nc(C)n2)C1 (centres undefined) | 0% | i | 3% | -17% | -9%

Compound activity (PubChem)
